Laboratory results taken from the supplement of paper PMC6992640.
± gives the standard deviation of the averaged measurements.

What was measured:
Assay in all cases: cell viability (% of vehicle); higher = less cytotoxic
Settings in all cases: 10 µM; 72 h
[1] = test system: HCI01 (cells of a triple-negative basal-like breast cancer xenograft)
[2] = test system: HCI03 (cells of an ER-positive luminal breast cancer xenograft)
[3] = test system: HCI09 (cells of a triple-negative luminal androgen receptor type breast cancer xenograft)
[4] = test system: HCI11 (cells of an ER-positive luminal breast cancer xenograft)
[5] = test system: HCI13 (cells of an ER-positive luminal breast cancer xenograft)
[6] = test system: HCI16 (cells of a triple-negative basal-like breast cancer xenograft)
[7] = test system: UCD52 (cells of a triple-negative basal-like breast cancer xenograft)
[8] = test system: WHIM2 (cells of a triple-negative basal-like breast cancer xenograft)
[9] = test system: WHIM30 (cells of a triple-negative basal-like breast cancer xenograft)
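Note: PDX cells carrying CMV promoter-driven luciferase, viability read as total photon flux per second by IVIS imaging following D-luciferin, vehicle control 0.1% DMSO.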

Compound	cell viability [1]	cell viability [2]	cell viability [3]	cell viability [4]	cell viability [5]	cell viability [6]	cell viability [7]	cell viability [8]	cell viability [9]
CCC(CO)NCCNC(CC)CO.Cl.Cl (stereo unspecified) [Ethambutol HCl]	98.6 ± 2.4	122	102 ± 7.8	103	146 ± 15	102	86.7 ± 3	93.4 ± 21	153 ± 7.2
CCCN(CCC)CCc1cccc2c1CC(=O)N2.Cl [Ropinirole HCl]	61.7 ± 39	93.8	87.9 ± 2.6	86.3	95.9 ± 8.2	102	78.9 ± 7.1	91.6 ± 38	126 ± 12
CC(=O)Oc1cccc2c1C(=O)c1c(OC(C)=O)cc(C(=O)O)cc1C2=O [Diacerein]	57 ± 39	93.9	79.1 ± 34	77.8	109 ± 11	146	98.6 ± 6.8	123 ± 39	60.3 ± 16
CCOC(=O)C(CCc1ccccc1)NC(C)C(=O)N1C(C(=O)O)CC2CCCC21 (stereo unspecified) [Ramipril]	77.7 ± 49	129	86.7 ± 4.7	91.6	115 ± 14	106	87.6 ± 5.9	90.8 ± 9.4	99.772 ± 0.035
CCCC(=O)Nc1ccc(OCC(O)CNC(C)C)c(C(C)=O)c1.Cl (stereo unspecified) [Acebutolol HCl]	125 ± 5.8	123	102 ± 22	106	76.3 ± 3.2	156	97.1 ± 7	98.7 ± 8.9	131.6 ± 0.063
CC(=O)Oc1ccccc1C(=O)O [Aspirin (Acetylsalicylic acid)]	174 ± 16	107	98.5 ± 3.8	136	148 ± 30	151	142 ± 13	101 ± 16	160 ± 23
C1N2CN3CN1CN(C2)C3 [Methenamine]	89.3 ± 14	127	101 ± 14	90.8	177 ± 29	104	90.2 ± 4.5	91.8 ± 2.4	142 ± 4.7
CC(=O)OCC(=O)C1(O)CCC2C3CCC4=CC(=O)CCC4(C)C3C(=O)CC21C (stereo unspecified) [Cortisone acetate]	119 ± 17	130	119 ± 47	105	96.1 ± 13	140	106 ± 31	112 ± 19	119 ± 6.2
CC1(C)SC2C(NC(=O)C(NC(=O)N3CCNC3=O)c3ccccc3)C(=O)N2C1C(=O)[O-].[Na+] (stereo unspecified) [Azlocillin sodium salt]	97.6 ± 24	131	104 ± 17	104	76.5 ± 9.1	130	97.766 ± 0.039	106 ± 29	125 ± 12
C#C[C@]1(O)CC[C@H]2[C@@H]3CCC4=CCCC[C@@H]4[C@H]3C(=C)C[C@@]21CC [Desogestrel]	94.9 ± 2.5	146	81 ± 11	87.2	41.5 ± 5.2	97.5	74.4 ± 2	64.2 ± 39	71.8 ± 53
CC(C)NCC(O)c1ccc(O)c(O)c1.Cl (stereo unspecified) [Isoprenaline HCl]	95.7 ± 15	108	87.2 ± 13	90.3	76.2 ± 2	122	91.9 ± 9.1	77.2 ± 5.8	113 ± 7.1
CC1=C(C(=O)O)N2C(=O)C(NC(=O)C(N)c3ccccc3)C2SC1 (stereo unspecified) [Cephalexin]	135 ± 38	122	86.6 ± 21	101	76.3 ± 2.8	113	114.8 ± 0.94	118 ± 12	111 ± 5.6
Nc1nc(F)nc2c1ncn2C1OC(COP(=O)(O)O)C(O)C1O (stereo unspecified) [Fludarabine Phosphate (Fludara)]	101 ± 16	134	98.1 ± 17	124	98.8 ± 10	106	98.2 ± 4.5	127 ± 32	115 ± 13
COC(=O)C1=C(C)NC(C)=C(C(=O)OCC(C)C)C1c1ccccc1[N+](=O)[O-] (stereo unspecified) [Nisoldipine]	98.3 ± 32	109	27.4 ± 1.6	74	93.1 ± 39	180	84.1 ± 5.2	88.6 ± 17	123 ± 16
CCCCCCOC(=O)N=C(N)c1ccc(NCc2nc3cc(C(=O)N(CCC(=O)OCC)c4ccccn4)ccc3n2C)cc1.CS(=O)(=O)O [Dabigatran etexilate mesylate]	98.8 ± 8.5	126	81.5 ± 8.2	99.4	106 ± 23	94.6	98.4 ± 9	63.2 ± 3.8	104 ± 5.8
Clc1ccc2c(c1)CCc1cccnc1C2=C1CCNCC1 [Desloratadine]	164 ± 55	143	99.6 ± 1.5	77.5	128 ± 19	128	67.2 ± 9.1	69.5 ± 16	102 ± 7.8
CC(=O)N[C@H](Cc1ccc2ccccc2c1)C(=O)N[C@H](Cc1ccc(Cl)cc1)C(=O)N[C@H](Cc1cccnc1)C(=O)N[C@@H](CO)C(=O)N[C@@H](Cc1ccc(O)cc1)C(=O)N[C@H](CCCNC(N)=O)C(=O)N[C@@H](CC(C)C)C(=O)N[C@@H](CCCNC(=N)N)C(=O)N1CCC[C@H]1C(=O)N[C@H](C)C(N)=O [Cetrorelix]	111 ± 16	131	96.7 ± 19	102	190 ± 48	151	96.1 ± 7	122 ± 61	132 ± 7.8
CC(C)(Oc1ccc(Cl)cc1)C(=O)O [Clofibric Acid]	109 ± 22	119	79.6 ± 22	99.3	94.8 ± 9.6	97.8	81.1 ± 14	93.3 ± 20	109.5 ± 0.67
CS(=O)(=O)O.Cc1ccc(N(CC2=NCCN2)c2cccc(O)c2)cc1 [Phentolamine Mesylate]	112 ± 14	116	118 ± 7.2	112	124 ± 11	101	99.5 ± 6.4	93.5 ± 12	137 ± 12
Cl.Cl.O=C(O)COCCN1CCN(C(c2ccccc2)c2ccc(Cl)cc2)CC1 (stereo unspecified) [Cetirizine DiHCl]	111 ± 5.7	118	98.4 ± 0.98	103	147 ± 6.2	116	78.6 ± 6.7	90.1 ± 1.9	109 ± 7.9
CC1OC(n2cc(F)c(=O)[nH]c2=O)C(O)C1O (stereo unspecified) [Doxifluridine]	67.1 ± 35	152	89.8 ± 12	110	104 ± 7.4	148	93 ± 19	102 ± 19	175.4 ± 0.91
COc1cc2nc(N3CCN(C(=O)c4ccco4)CC3)nc(N)c2cc1OC.Cl [Prazosin HCl]	152 ± 2.9	129	36.9 ± 1.6	131	108 ± 16	156	140 ± 7.2	52.5 ± 4.7	114 ± 1.7

Compound	cell viability [1]	cell viability [2]	cell viability [3]	cell viability [4]	cell viability [5]	cell viability [6]	cell viability [7]	cell viability [8]	cell viability [9]
Cc1cn(C2CC(N=[N+]=[N-])C(CO)O2)c(=O)[nH]c1=O (stereo unspecified) [Zidovudine]	104 ± 3.4	160	116 ± 1.2	101	124 ± 7.2	143	123 ± 16	98.22 ± 0.63	144 ± 7.7
COc1ccc2cccc(CCNC(C)=O)c2c1 [Agomelatine]	92.5 ± 10	139	99.7 ± 4.7	92.4	89.4 ± 2.2	105	86.1 ± 12	89.9 ± 20	136 ± 11
O=C(O)CCc1nc(-c2ccccc2)c(-c2ccccc2)o1 [Oxaprozin]	121 ± 25	102	89.1 ± 2.8	106	108 ± 1.6	122	99.29 ± 0.38	101 ± 11	151 ± 17
CC/C(=C(\c1ccccc1)c1ccc(OCCN(C)C)cc1)c1ccccc1 [Tamoxifen]	39.1 ± 8.5	139	58.5 ± 44	120	82.5 ± 42	88.8	74.5 ± 15	70.4 ± 0.76	123 ± 9.1
S=P(N1CC1)(N1CC1)N1CC1	109 ± 26	143	104 ± 1.4	103	111.3 ± 0.35	120	96.8 ± 5.2	83.8 ± 23	119 ± 11
Nc1nc(=O)c2ncn(CCC(CO)CO)c2[nH]1 [Penciclovir]	115 ± 28	140	92.4 ± 6.6	95.3	84.4 ± 9.1	130	110 ± 5.5	123 ± 34	99.7 ± 8.5
CC(=O)OC1CC2CCC3C(CCC4(C)C3CC([N+]3(C)CCCCC3)C4OC(C)=O)C2(C)CC1N1CCCCC1.[Br-] (stereo unspecified) [Vecuronium Bromide]	84.7 ± 11	146	90.5 ± 0.71	105	110 ± 14	93.9	87.7 ± 8.1	80.9 ± 7.3	155 ± 3.4
Cc1cc(C#N)cc(C)c1Oc1nc(Nc2ccc(C#N)cc2)nc(N)c1Br [Etravirine (TMC125)]	107 ± 6.5	127	91.9 ± 4.6	93.4	86.559 ± 0.026	109	99.3 ± 18	92.3 ± 3.6	137.8 ± 0.96
Cl.O=C1OC(CN2CCOCC2)CN1N=Cc1ccc([N+](=O)[O-])o1 (stereo unspecified) [Furaltadone HCl]	75.8 ± 23	153	46.7 ± 22	63.7	94.2 ± 14	97	135 ± 13	42.7 ± 10	96 ± 4.8
Cl.NCCc1ccc(O)c(O)c1 [Dopamine HCl]	112 ± 25	103	113 ± 37	84.4	59 ± 2.7	125	93.6 ± 0.5	56 ± 2.1	128 ± 6.4
O=C([O-])Cc1ccccc1Nc1c(Cl)cccc1Cl.[K+] [Diclofenac Potassium]	117 ± 9.3	106	100 ± 24	100	65.9 ± 1.7	114	73.8 ± 2.9	109 ± 28	117 ± 39
COc1ccc(-c2ccc3cc(C(=O)O)ccc3c2)cc1C12CC3CC(CC(C3)C1)C2 [Adapalene]	119 ± 6.1	81.4	92.2 ± 40	95.5	139 ± 23	82.7	179 ± 28	83.8 ± 12	114 ± 18
Cl.c1ccc2c(c1)CCCC2C1=NCCN1 (stereo unspecified) [Tetrahydrozoline HCl]	114 ± 3.1	116	97.1 ± 17	106	86.8 ± 1.9	108	89.5 ± 2	101 ± 21	115 ± 2.9
CN1CCC(=C2c3ccccc3C=Cc3ccccc32)CC1.Cl [Cyproheptadine hydrochloride]	91 ± 16	115	83.3 ± 9	95.8	89.6 ± 1.1	90.1	79.8 ± 13	81.1 ± 14	116 ± 10
CN(Cc1cnc2nc(N)nc(N)c2n1)c1ccc(C(=O)NC(CCC(=O)O)C(=O)O)cc1 (stereo unspecified) [Methotrexate]	101 ± 8.6	115	91.1 ± 13	113	104 ± 7.5	93.4	89.1 ± 8.7	101 ± 2.1	94.9 ± 13
CON=C(C(=O)NC1C(=O)N2C(C(=O)O)=C(CSC(=O)c3ccco3)CSC12)c1csc(N)n1.Cl (stereo unspecified) [Ceftiofur HCl]	90.2 ± 12	132	95.9 ± 8.5	100	56.9 ± 2.3	103	103 ± 12	104 ± 10	111 ± 14
Cc1cncc(CN2CCC(=C3c4ccc(Cl)cc4CCc4cccnc43)CC2)c1.O=C(O)C=CC(=O)O [Rupatadine Fumarate]	89.8 ± 4.1	87.7	42 ± 3	70.2	58.2 ± 9.9	109	63.1 ± 3.4	78 ± 7.6	81.2 ± 3.8
Cc1nc2c([nH]1)CCN(C(=O)c1ccc(NC(=O)c3ccccc3-c3ccccc3)cc1)c1ccccc1-2.Cl [Conivaptan HCl]	111 ± 18	83.3	60.4 ± 7.1	85.3	99.5 ± 17	106	71.7 ± 2.5	104 ± 22	141 ± 2
C#CCNC1CCc2ccccc21.CS(=O)(=O)O (stereo unspecified) [Rasagiline Mesylate]	157 ± 6	117	117 ± 8.5	127	126 ± 4.8	141	107 ± 8.4	114 ± 6.4	139 ± 16
[O-][n+]1cccc(CO)c1 [Mepiroxol]	117 ± 13	119	105.2 ± 0.98	103	99.24 ± 0.22	97	90.9 ± 8.7	95.7 ± 9.9	139 ± 26
CC(C(=O)[O-])c1cccc(Oc2ccccc2)c1.CC(C(=O)[O-])c1cccc(Oc2ccccc2)c1.[Ca+2] (stereo unspecified) [Fenoprofen Calcium]	112 ± 34	100	101 ± 7.6	94.3	121 ± 16	105	83 ± 3.5	98.7 ± 7.4	169 ± 11
Cc1[nH]c(C=C2C(=O)Nc3ccccc32)c(C)c1CCC(=O)O [TSU-68 (SU6668,Orantinib)]	79.2 ± 19	116	90.8 ± 25	106	60.8 ± 6.6	111	123 ± 18	60.9 ± 4.7	112 ± 13
